About 83,000 compounds went through this panel and 20% of them were active in at least one assay; those are over-represented in the sample as a whole.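 Negative percent growth values reflect cell death: -40 means 40% of the cells present at the start died, and -100 means all died.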 Values without a mark were called inactive. The source made the active and inactive calls. How the source made its calls: active means growth percent below 10; inactive means the rest.
How the values were obtained:
Experiment in all cases: NCI-60 one-dose screen, 48 h (100 = growth as untreated, 0 = no growth, -100 = all killed)
Conditions in all cases: 10 µM unless noted
DU-145 prostate = tested on: DU-145 prostate
K-562 leukemia = tested on: K-562 leukemia
MALME-3M melanoma = tested on: MALME-3M melanoma
MDA-MB-231 breast = tested on: MDA-MB-231 breast
RXF 393 renal = tested on: RXF 393 renal
SF-268 CNS = tested on: SF-268 CNS
SF-295 CNS = tested on: SF-295 CNS
SF-539 CNS = tested on: SF-539 CNS
UACC-257 melanoma = tested on: UACC-257 melanoma
M14 melanoma = tested on: M14 melanoma

COc1ccccc1/C=C/c1cccc(NC(=S)NCCCCN(C)C)c1
growth (DU-145 prostate): -69% (active)
growth (K-562 leukemia): 1.56% (active)
growth (MALME-3M melanoma): -90.6% (active)
growth (MDA-MB-231 breast): -89.8% (active)
growth (RXF 393 renal): -94.2% (active)
growth (SF-268 CNS): 6.05% (active)
growth (SF-295 CNS): -100% (active)
growth (SF-539 CNS): -93% (active)
growth (UACC-257 melanoma): -82.6% (active)
growth (M14 melanoma): -74% (active)

COC(=O)c1ccc(-c2c(-c3ccccc3)c(F)c3oc(C(=O)OC)c(N)c3c2-c2ccccc2)cc1
growth (DU-145 prostate): 104%
growth (K-562 leukemia): 85.1%
growth (MALME-3M melanoma): 99.9%
growth (MDA-MB-231 breast): 99.3%
growth (RXF 393 renal): 95.6%
growth (SF-268 CNS): 91.6%
growth (SF-295 CNS): 89.7%
growth (SF-539 CNS): 90%
growth (UACC-257 melanoma): 111%
growth (M14 melanoma): 98.2%

COc1ccc2c(c1)c(-c1cc(N)n3nc(-c4c[nH]c5ccccc45)cc3n1)cn2C
growth (DU-145 prostate): -46.6% (active)
growth (K-562 leukemia): 1.75% (active)
growth (MALME-3M melanoma): -89.9% (active)
growth (MDA-MB-231 breast): -75.7% (active)
growth (RXF 393 renal): -79% (active)
growth (SF-268 CNS): -41.1% (active)
growth (SF-295 CNS): -76.9% (active)
growth (SF-539 CNS): -97.1% (active)
growth (UACC-257 melanoma): -89.6% (active)
growth (M14 melanoma): -71.2% (active)

COc1cc(/C=C/C(=O)c2cnn(-c3cc(=O)[nH]c4ccc(C)cc34)c2C)cc(OC)c1OC
growth (DU-145 prostate): -54.6% (active)
growth (K-562 leukemia): 0.896% (active)
growth (MALME-3M melanoma): -19.5% (active)
growth (MDA-MB-231 breast): -2.3% (active)
growth (RXF 393 renal): -76.9% (active)
growth (SF-268 CNS): 6.69% (active)
growth (SF-295 CNS): 12.7%
growth (SF-539 CNS): -29% (active)
growth (UACC-257 melanoma): 5.74% (active)
growth (M14 melanoma): -51.2% (active)

COc1ccc(/C=C/C(=O)c2ccc(OC)c(S(N)(=O)=O)c2)c(C(F)(F)F)c1
growth (DU-145 prostate): 16.4%
growth (K-562 leukemia): 7% (active)
growth (MALME-3M melanoma): 17.8%
growth (MDA-MB-231 breast): 5.46% (active)
growth (RXF 393 renal): 16.4%
growth (SF-268 CNS): 15.5%
growth (SF-295 CNS): 37.5%
growth (SF-539 CNS): -84.9% (active)
growth (UACC-257 melanoma): 62.3%
growth (M14 melanoma): -48.5% (active)

O=C1N/C(=N\c2nccs2)S/C1=C\c1ccc([N+](=O)[O-])cc1
growth (DU-145 prostate): 39.9%
growth (K-562 leukemia): 13.3%
growth (MALME-3M melanoma): 28.4%
growth (MDA-MB-231 breast): 10.8%
growth (RXF 393 renal): 8.41% (active)
growth (SF-268 CNS): 19.9%
growth (SF-295 CNS): 15%
growth (SF-539 CNS): 4.72% (active)
growth (UACC-257 melanoma): 8.51% (active)
growth (M14 melanoma): 5.66% (active)

c1n[nH]cc1-c1nc2ccc3[nH]ncc3c2c2c1CC1(CCOCC1)CC2
growth (DU-145 prostate): 41.6%
growth (K-562 leukemia): 39.5%
growth (MALME-3M melanoma): 22.6%
growth (MDA-MB-231 breast): 59.4%
growth (RXF 393 renal): -15.8% (active)
growth (SF-268 CNS): 34.4%
growth (SF-295 CNS): 65.8%
growth (SF-539 CNS): 26.6%
growth (UACC-257 melanoma): 53%
growth (M14 melanoma): 23.9%

O=C1/C(=C/c2cnc(-c3ccccc3)s2)SC(=S)N1Cc1ccc2c(c1)OCO2
growth (DU-145 prostate): 86%
growth (K-562 leukemia): 42.1%
growth (MALME-3M melanoma): 70.2%
growth (MDA-MB-231 breast): 76.9%
growth (RXF 393 renal): 10.5%
growth (SF-268 CNS): 44.6%
growth (SF-295 CNS): 9.27% (active)
growth (SF-539 CNS): 23.3%
growth (UACC-257 melanoma): 108%
growth (M14 melanoma): 107%

COC(=O)c1cccc(Oc2ccc(NC(=O)Nc3cc(C(F)(F)F)ccc3F)cc2)c1
growth (DU-145 prostate): 78.8%
growth (K-562 leukemia): 59.5%
growth (MALME-3M melanoma): 77.7%
growth (MDA-MB-231 breast): 40%
growth (RXF 393 renal): 41.4%
growth (SF-268 CNS): 50.2%
growth (SF-295 CNS): 58.8%
growth (SF-539 CNS): 34.1%
growth (UACC-257 melanoma): 90.8%
growth (M14 melanoma): 84.9%

COc1cc(CNC(=O)C[C@H](C)CCC=C(C)C)ccc1OCc1cn(-c2ccc(Cl)c(Cl)c2)nn1
growth (DU-145 prostate): 76.8%
growth (K-562 leukemia): 51.9%
growth (MALME-3M melanoma): 77.4%
growth (MDA-MB-231 breast): 75.7%
growth (RXF 393 renal): 74.8%
growth (SF-268 CNS): 58.4%
growth (SF-295 CNS): 80.5%
growth (SF-539 CNS): 5.3% (active)
growth (UACC-257 melanoma): 91%
growth (M14 melanoma): 89%

O=C(N/N=C/c1ccc(Cl)cc1)c1ccc(OCc2nc3ccc(Cl)cc3[nH]2)cc1
growth (DU-145 prostate): -36.1% (active)
growth (K-562 leukemia): 14.6%
growth (MALME-3M melanoma): 37.5%
growth (MDA-MB-231 breast): 6.26% (active)
growth (RXF 393 renal): -10% (active)
growth (SF-268 CNS): 82.1%
growth (SF-295 CNS): 13.8%
growth (SF-539 CNS): 67.6%
growth (UACC-257 melanoma): 24.8%
growth (M14 melanoma): -14.1% (active)

CC1=C(C(=O)OCc2ccccc2)C(c2cccc3ccccc23)n2c(nc3ccccc32)N1 (stereo not given)
growth (DU-145 prostate): 28.9%
growth (K-562 leukemia): 11.7%
growth (MALME-3M melanoma): 16.8%
growth (MDA-MB-231 breast): 37.9%
growth (RXF 393 renal): 0.534% (active)
growth (SF-268 CNS): 44.9%
growth (SF-295 CNS): 10.5%
growth (SF-539 CNS): 11.8%
growth (UACC-257 melanoma): 40.7%
growth (M14 melanoma): 23.9%

Cc1ccc2nc(COc3ccc(C(=O)NNC(=O)Nc4ccc(Cl)c(C(F)(F)F)c4)cc3)[nH]c2c1
growth (DU-145 prostate): 59.3%
growth (K-562 leukemia): 20.8%
growth (MALME-3M melanoma): -48.5% (active)
growth (MDA-MB-231 breast): 3.89% (active)
growth (RXF 393 renal): 50.2%
growth (SF-268 CNS): 40.1%
growth (SF-295 CNS): 63%
growth (SF-539 CNS): -10.6% (active)
growth (UACC-257 melanoma): -17.4% (active)
growth (M14 melanoma): 27.7%

Nc1nnc(-c2cncc(Br)c2)c(-c2c[nH]c3ccc(Cl)cc23)n1
growth (DU-145 prostate): 99.4%
growth (K-562 leukemia): 30.5%
growth (MALME-3M melanoma): 99.3%
growth (MDA-MB-231 breast): 74.7%
growth (RXF 393 renal): 63.5%
growth (SF-268 CNS): 88.6%
growth (SF-295 CNS): 92.4%
growth (SF-539 CNS): 72.5%
growth (UACC-257 melanoma): 108%
growth (M14 melanoma): 86.4%

O=C(CSc1nnc(-c2ccc(-c3nc4ccc(Cl)cc4[nH]3)cc2)o1)Nc1ccccc1
growth (DU-145 prostate): 6.69% (active)
growth (K-562 leukemia): 12.3%
growth (MALME-3M melanoma): 2.32% (active)
growth (MDA-MB-231 breast): -52% (active)
growth (RXF 393 renal): -40.6% (active)
growth (SF-268 CNS): 49.1%
growth (SF-295 CNS): 75.7%
growth (SF-539 CNS): -92.8% (active)
growth (UACC-257 melanoma): 47.7%
growth (M14 melanoma): 4.09% (active)

O=C(Nc1ccc(F)cc1)Nc1nc2ccc([N+](=O)[O-])cc2s1
growth (DU-145 prostate): 24.2%
growth (K-562 leukemia): 6.19% (active)
growth (MALME-3M melanoma): -17.9% (active)
growth (MDA-MB-231 breast): -2.3% (active)
growth (RXF 393 renal): -14.9% (active)
growth (SF-268 CNS): 18%
growth (SF-295 CNS): -46% (active)
growth (SF-539 CNS): 7.13% (active)
growth (UACC-257 melanoma): -12.8% (active)
growth (M14 melanoma): -3.58% (active)

COc1cc(C2CC(c3ccc(S(=O)(=O)NCCNc4nc(N(C)C)nc(N5CCOCC5)n4)cc3)=Nc3c(N)nc(N)nc3N2)cc(OC)c1OC (stereo not given)
growth (DU-145 prostate): 109%
growth (K-562 leukemia): 92.5%
growth (MALME-3M melanoma): 92.6%
growth (MDA-MB-231 breast): 80.8%
growth (RXF 393 renal): 85.7%
growth (SF-268 CNS): 89.6%
growth (SF-295 CNS): 94.4%
growth (SF-539 CNS): 96.8%
growth (UACC-257 melanoma): 99.8%
growth (M14 melanoma): 101%

O=C(CSc1nc2c(c(=O)[nH]1)CCCC2)Nc1ccccc1C(=O)O
growth (DU-145 prostate): 110%
growth (K-562 leukemia): 95.8%
growth (MALME-3M melanoma): 96.7%
growth (MDA-MB-231 breast): 109%
growth (RXF 393 renal): 108%
growth (SF-268 CNS): 106%
growth (SF-295 CNS): 100%
growth (SF-539 CNS): 97.9%
growth (UACC-257 melanoma): 109%
growth (M14 melanoma): 108%

CCOc1ccc2[nH]c(=O)c(C(c3nnnn3CC3CCCO3)N3CCN(Cc4ccccc4)CC3)cc2c1 (stereo not given)
growth (DU-145 prostate): 93.6%
growth (K-562 leukemia): 111%
growth (MALME-3M melanoma): 65%
growth (MDA-MB-231 breast): 61.6%
growth (RXF 393 renal): 58.7%
growth (SF-268 CNS): 55.5%
growth (SF-295 CNS): 57.6%
growth (SF-539 CNS): 57.6%
growth (UACC-257 melanoma): 113%
growth (M14 melanoma): 94.3%

Source: PubChem BioAssay (NCI)
